Among the data in PubChem BioAssay (EPA / NIEHS) are outcome and AC50 values, retold here.

Read-out in assay [1]: solute carrier (SLCO1B1), SLCO1B1 (gene 10599)
The assay is described as follows: LTEA_HepaRG_SLCO1B1: Life Technologies and Expression Analysis (LTEA) Assay for solute carrier (SLCO1B1) using HepaRG (AID 2283530). Particulars: mRNA level, 48 h; actives raise or lower the signal. An outline of the steps:
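HepaRG, serum-free induction medium, 48 h dosing, 8-pt half-log from 100 uM, 0.5% DMSO vehicle, duplicates. Readout: SLCO1B1 mRNA, qRT-PCR, ACTB/GAPDH/POLR2A normalization; up or down fit vs DMSO.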

Read-out in assay [2]: sulfotransferase 2A1 (SULT2A1), SULT2A1 (gene 6822)
The assay is described as follows: LTEA_HepaRG_SULT2A1: Life Technologies and Expression Analysis (LTEA) Assay for sulfotransferase 2A1 (SULT2A1) using HepaRG (AID 2283531). The settings on record: mRNA level, 48 h; actives raise or lower the signal. An outline of the steps: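 Transcript levels of SULT2A1, quantified by qRT-PCR and normalized to three housekeeping genes, serve as the readout. Human HepaRG cultures receive test chemicals for 48 h at up to 100 uM in half-log steps, with 0.5% DMSO vehicle.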

Read-out in assay [3]: Transforming Growth Factor (TGFA), TGFA (gene 7039)
The experiment in a line: LTEA_HepaRG_TGFA: Life Technologies and Expression Analysis (LTEA) Assay for Transforming Growth Factor (TGFA) using HepaRG (AID 2283532). The settings on record: mRNA level, 48 h; actives raise or lower the signal. An outline of the steps:
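Differentiated HepaRG cells exposed 48 hours in serum-free induction medium, 0.5% DMSO vehicle, 8-point half-log series from 100 uM, in duplicate. TGFA mRNA by TaqMan qRT-PCR, normalised to ACTB, GAPDH, POLR2A; bidirectional fit versus DMSO.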

Read-out in assay [4]: Transforming Growth Factor (TGFB1), TGFB1 (gene 7040)
The experiment in a line: LTEA_HepaRG_TGFB1: Life Technologies and Expression Analysis (LTEA) Assay for Transforming Growth Factor (TGFB1) Transporter using HepaRG (AID 2283533). Particulars: mRNA level, 48 h; actives raise or lower the signal. An outline of the steps: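 HepaRG, 48 h post-plating, switched to serum-free induction medium; chemicals 100 uM top, half-log, 8 pts, 0.5% DMSO, dup; 48 h exposure; RNA → Fluidigm TaqMan qRT-PCR; norm ACTB/GAPDH/POLR2A; bidirectional fit vs DMSO.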

Read-out in another assay: TIMP1, TIMP1 (gene 7076)
The experiment in a line: LTEA_HepaRG_TIMP1: Life Technologies and Expression Analysis (LTEA) Assay for TIMP1 using HepaRG (AID 2283534). The settings on record: mRNA level, 48 h; actives raise or lower the signal. An outline of the steps: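 Readout is TIMP1 mRNA level measured by qRT-PCR and normalized to three housekeeping genes. Human HepaRG cells were treated for 48 h in duplicate at eight concentrations up to 100 uM (0.5% DMSO); gain or loss fitted against DMSO.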

Read-out in assay [5]: Tumor necrosis factor receptor 1 (TNFRSF1A), TNFRSF1A (gene 7132)
The experiment in a line: LTEA_HepaRG_TNFRSF1A: Life Technologies and Expression Analysis (LTEA) Assay for Tumor necrosis factor receptor 1 (TNFRSF1A) using HepaRG (AID 2283535). The settings on record: mRNA level, 48 h; actives raise or lower the signal. An outline of the steps: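 Read-out is TNFRSF1A transcript level by TaqMan qRT-PCR, normalized to three housekeeping genes, scored as gain or loss of signal versus 0.5% DMSO. Human HepaRG cells received test chemicals for 48 h at up to 100 uM (half-log series).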

Read-out in assay [6]: Cellular tumor antigen p53 (Homo sapiens) (UniProt P04637)
The experiment in a line: LTEA_HepaRG_TP53: Life Technologies and Expression Analysis (LTEA) Assay for Tumor Protein P53 (TP53) using HepaRG (AID 2283537). Particulars: mRNA level, 48 h; actives raise or lower the signal. An outline of the steps:
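Gain or loss of TP53 mRNA signal is scored relative to 0.5% DMSO after 48 h chemical treatment of HepaRG liver cells, tested in duplicate at eight half-log concentrations up to 100 uM.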

Read-out in assay [7]: UDP glucuronosyltransferase (UGT1A1), UGT1A1 (gene 54658)
The experiment in a line: LTEA_HepaRG_UGT1A1: Life Technologies and Expression Analysis (LTEA) Assay for UDP glucuronosyltransferase (UGT1A1) using HepaRG (AID 2283538). The settings on record: mRNA level, 48 h; actives raise or lower the signal. An outline of the steps: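 Differentiated human HepaRG cells in serum-free induction medium were exposed in duplicate for 48 h to eight half-log concentrations up to 100 uM in 0.5% DMSO. UGT1A1 mRNA was quantified by TaqMan qRT-PCR, normalized to ACTB, GAPDH and POLR2A, and fitted bidirectionally against DMSO.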

Read-out in assay [8]: UDP glucuronosyltransferase (UGT1A6), UGT1A6 (gene 54578)
The assay is described as follows: LTEA_HepaRG_UGT1A6: Life Technologies and Expression Analysis (LTEA) Assay for UDP glucuronosyltransferase (UGT1A6) using HepaRG (AID 2283539). The settings on record: mRNA level, 48 h; actives raise or lower the signal. An outline of the steps:
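HepaRG, 48 h post-plating switch to serum-free induction medium; chemical 48 h, 100 uM top, half-log x8, duplicate, 0.5% DMSO. Phenobarbital 1mM induction control. UGT1A6 mRNA by TaqMan qRT-PCR; gain/loss fit vs DMSO.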

Read-out in assay [9]: X-box binding protein 1 (XBP1), XBP1 (gene 7494)
The assay is described as follows: LTEA_HepaRG_XBP1: Life Technologies and Expression Analysis (LTEA) Assay for X-box binding protein 1 (XBP1) using HepaRG (AID 2283540). Particulars: mRNA level, 48 h; actives raise or lower the signal. An outline of the steps: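 Transcript levels of XBP1, measured by qRT-PCR and normalised to three housekeeping genes, were fitted bidirectionally relative to 0.5% DMSO controls. Human HepaRG cells received eight-point half-log dilutions from 100 uM for 48 h.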

Assay [10] is described as follows: LTEA_HepaRG_LDH_cytotoxicity: Cytotoxicity Assessment in the Life Technologies and Expression Analysis (LTEA) Assay (AID 2283563; active = hit-call score of the fitted dose curve at least 0.9, where 1 is the maximum;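 as to AC50: LDH activity released into spent culture medium as a marker of cell death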). An outline of the steps: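 Cells were thawed and plated for 48 h. Medium was then replaced with serum-free induction medium. Chemicals (8 half-log points, maximum 100 uM, 0.5% DMSO) were added in duplicate for 48 h, after which spent medium was assayed for LDH.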

A short description of assay [11]: ATG_XTT_Cytotoxicity: Cytotoxicity Assessment in the Attagene TRANS-FACTORIAL HepG2 Assay (AID 2283584; active = hit-call score of the fitted dose curve at least 0.9, where 1 is the maximum;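 as to AC50: cells exposed to compound for 24 h before reading; active means loss of viability signal versus DMSO baseline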). An outline of the steps: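 Cells: human HepG2, transiently transfected with MRTU reporter constructs. Exposure 24 h. Readout: XTT, cell number. Baseline/neg ctrl DMSO; loss-of-signal scored.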
A short description of assay [12]: TOX21_p53_BLA_p2_viability: Viability Assessment in the Tox21 HCT-116 p53 Agonism Beta-lactamase Assay, Phase 2 (AID 2283591; active = hit-call score of the fitted dose curve at least 0.9, where 1 is the maximum;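 also: compound exposure lasted 16 h at 37 °C; actives lower the ATP signal meaning cytotoxicity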). An outline of the steps:
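HCT116 p53-bla cells, 4000/well, dosed after 5 h plating (217-fold dilution of DMSO stocks) and incubated 16 h at 37C. Viability taken as cellular ATP by CellTiter-Glo luminescence after 30 min RT; signal loss marks cytotoxicity.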

A short description of assay [13]: TOX21_p53_BLA_p3_viability: Viability Assessment in the Tox21 HCT-116 p53 Agonism Beta-lactamase Assay, Phase 3 (AID 2283593; active = hit-call score of the fitted dose curve at least 0.9, where 1 is the maximum;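 also: cells exposed to compound for 16 h before reading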). An outline of the steps:
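HCT116 cells, 4000/well, dosed 5 h after plating by pin transfer (217-fold dilution from DMSO stock) and incubated 16 h at 37C, 5% CO2. Viability read as ATP luminescence with CellTiter-Glo after 30 min at room temperature.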

In assay [14] the target is Cellular tumor antigen p53 (Homo sapiens) (UniProt P04637). The assay is described as follows: TOX21_p53_BLA_p3_ratio: Tox21 HCT-116 p53 Agonism Beta-lactamase Assay, Ratio, Phase 3 (AID 2283596; active = hit-call score of the fitted dose curve at least 0.9, where 1 is the maximum). An outline of the steps:
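HCT116 p53-bla cells (4000/well) given compound in DMSO (217-fold dilution) after 5 h, incubated 16 h at 37C. CCF4-AM substrate 2 h at room temperature; 460/530 nm emission ratio, gain fitted against DMSO.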

The nature of assay [15]: TOX21_p53_BLA_p4_viability: Viability Assessment in the Tox21 HCT-116 p53 Agonism Beta-lactamase Assay, Phase 4 (AID 2283597; active = hit-call score of the fitted dose curve at least 0.9, where 1 is the maximum;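 also: hits lower the luminescence signal meaning cytotoxicity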). An outline of the steps: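 Cells plated, 5 h pre-incubation; DMSO compounds pinned (217-fold dilution); 16 h, 37C/5% CO2; CCF4-AM 2 h RT; CellTiter-Glo 30 min RT; luminescence read.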
The target in assay [16] is Cellular tumor antigen p53 (Homo sapiens) (UniProt P04637). The experiment in a line: TOX21_p53_BLA_p5_ratio: Tox21 HCT-116 p53 Agonism Beta-lactamase Assay, Ratio, Phase 5 (AID 2283599; active = hit-call score of the fitted dose curve at least 0.9, where 1 is the maximum). An outline of the steps: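 HCT-116 p53-bla cells (4000/well) plated 5 h, dosed with compound (217-fold DMSO dilution) for 16 h at 37 C; CCF4-AM substrate 2 h at room temperature. Activity is the 460/530 nm emission ratio (405 nm excitation), fitted in gain-of-signal direction versus DMSO.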

A short description of assay [17]: TOX21_p53_BLA_p5_viability: Viability Assessment in the Tox21 HCT-116 p53 Agonism Beta-lactamase Assay, Phase 5 (AID 2283600; active = hit-call score of the fitted dose curve at least 0.9, where 1 is the maximum). An outline of the steps: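 4000 cells/well; 5 h pre-incubation; DMSO compounds pin-transferred, 217-fold dilution; 16 h, 37C/5% CO2; CCF4-AM 2 h RT; CellTiter-Glo 30 min RT; luminescence.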
Read-out in assay [18]: Thyroid Hormone Responsive (THRSP), THRSP (gene 7069)
The assay is described as follows: LTEA_HepaRG_THRSP: Life Technologies and Expression Analysis (LTEA) Assay for Thyroid Hormone Responsive (THRSP) using HepaRG (AID 2283536). Particulars: mRNA level, 48 h; actives raise or lower the signal. An outline of the steps:
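Differentiated HepaRG cells treated 48 h in serum-free induction medium with 8 half-log concentrations up to 100 uM (0.5% DMSO), duplicates. THRSP mRNA by TaqMan qRT-PCR normalised to ACTB, GAPDH, POLR2A; bidirectional fit versus DMSO.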

By AC50 is commonly meant the concentration giving half of the maximal activity seen.

Records with an inconclusive call do not appear. Activity calls are given as the source filed them. The calls were made as follows, unless noted: active = hit-call score of the fitted dose curve at least 0.9, where 1 is the maximum; inactive = score below 0.9.

Cellular tumor antigen p53 (Homo sapiens), sequence (P04637 whole entry, looked up): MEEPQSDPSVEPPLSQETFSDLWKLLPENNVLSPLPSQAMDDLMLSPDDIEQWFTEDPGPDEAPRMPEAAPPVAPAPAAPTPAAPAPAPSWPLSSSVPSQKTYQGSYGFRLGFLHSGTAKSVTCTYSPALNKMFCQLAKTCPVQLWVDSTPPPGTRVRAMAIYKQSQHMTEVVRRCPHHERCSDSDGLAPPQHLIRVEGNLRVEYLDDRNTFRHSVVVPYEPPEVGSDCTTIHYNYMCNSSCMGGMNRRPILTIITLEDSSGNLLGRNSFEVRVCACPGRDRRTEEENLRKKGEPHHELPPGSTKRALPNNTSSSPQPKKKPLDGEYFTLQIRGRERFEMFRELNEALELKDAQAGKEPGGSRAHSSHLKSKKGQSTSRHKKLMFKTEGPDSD

Turning to `NCCOCCOCCN`, the outcome in assay [1] is “inactive”; in assay [2] it was “inactive”; in assay [3], “inactive”; in assay [4], “inactive”; with TIMP1, TIMP1 (gene 7076), “inactive”; in assay [5], “inactive”. In addition, the molecule was classed as inactive in assay [6], in assay [7], in assay [8], in [9], in [10] and in assay [11]. In addition, the molecule was called inactive in assay [12], in assay [13], in assay [14], in assay [15], in assay [16] and in [17].
As to `CCCCCCC(C=O)=Cc1ccccc1`, the outcome in assay [1] is “inactive”; in [2], “inactive”; in assay [3], “inactive”; in assay [4] it was “inactive”; with TIMP1, TIMP1 (gene 7076) it was “inactive”; in assay [5], “inactive”. For the same molecule, the call in [18], in assay [7], in assay [8], in assay [9], in assay [10] and in assay [11] was inactive.
With `CC(C)OC(=O)C(C)(C)Oc1ccc(C(=O)c2ccc(Cl)cc2)cc1`, the outcome was “inactive” in assay [1]; “inactive” in assay [2]; “inactive” in assay [3]; “inactive” in assay [4]; “inactive” in the assay with TIMP1, TIMP1 (gene 7076); “inactive” in [5]. The molecule was called inactive in assay [18], in assay [9], in assay [10] and in assay [11]. The AC50 in [7] was 3.76 µM (active); in assay [8], 0.0504 µM (active).
With `CCN(CC)CCOc1ccc(C(=C(Cl)c2ccccc2)c2ccccc2)cc1`, the AC50 in assay [1] is 13.3 µM (active); in assay [2] it was 79.3 µM (active); in assay [3], 42 µM (active); in assay [4], 42 µM (active); in assay [7], 80.1 µM (active); in [8], 56.6 µM (active). Moreover, the AC50 in [10] is 62.5 µM (active); in [11] it was 28 µM (active) [middle of 5 runs]. The outcome is “inactive” in the assay with TIMP1, TIMP1 (gene 7076); “inactive” in assay [5]; “inactive” in assay [18]; “inactive” in assay [9].
